# IL-1B inflam inh – blocks inflammasome-driven IL-1 beta release; THP-1 LPS/ATP IL-1B secretion, AlphaLISA, 16 h; hits give low values; 4.7% of 360,000 active; activity change, % at 57.5 µM; AID 743279; in the data active = activity change below about -50%; inconclusive = mostly about -30% to -49%; also: % is scaled to controls: 0 for no effect and ±100 for the full control effect
#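 Secreted IL-1B measured by AlphaLISA bead assay after 16 h compound exposure of THP-1 cells; compounds (final up to 57.5 uM) added 1 h before LPS (250 ng/mL) and ATP (1.25 mM) stimulation; lower signal means less secretion.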
# HepG2 tox – HepG2 cytotoxicity, counter-screen for TGF-b inhibitors | AID 588856 | Potency, µM (top dose mostly 46.1 µM), inactives show at the highest dose activity change, negative = cytotoxicity, actives largely listed as cytotoxic | 0.76% of 410,000 active | HepG2 CAGA-GFP viability, ATP luminescence, 18 h; also: potency is read from the fitted curve at half-maximal effect
#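 CellTiter-Glo luminescence gave cytotoxicity after 18 hours at 37 degrees C. The cells were HepG2 CAGA-GFP in 1% FBS DMEM, stimulated with 500 pg/mL TGF-beta after compound addition. %Activity was normalised to no-cell wells (complete cell-killing) and DMSO (no toxicity), and curves were fitted and classified.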
# DT40 TDP1 CPT – DT40-hTDP1 cell growth loss with CPT; chicken DT40 Tdp1-/-;hTDP1 cells + 20 nM CPT, ATP luminescence, 48 h; Potency, µM (doses to about 46.2 µM), inactives show top-dose activity change, negative = growth inhibition, usual class: inhibitors; 12% of 420,000 active; AID 686979; also: potency is read from the fitted curve at half-maximal effect; % is scaled to controls: 0 for no effect and ±100 for the full control effect; nearly all actives have a fitted effect of over 55% in size
#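 Cell growth measured by CellTiter-Glo luminescence after a minimum 48 h, 37 C compound exposure with 20 nM CPT in Tdp1-knockout DT40 cells stably expressing hTDP1, seeded 400/well; qHTS titration format.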
# TDP1 inh – inhibitors of human tyrosyl-DNA phosphodiesterase TDP1 | Potency, µM (top dose mostly 130 µM), for inactives: at the top dose activity change, negative = inhibition, actives largely listed as inhibitors | AID 485290 | recombinant TDP1, AlphaScreen DNA substrate cleavage | 0.28% of 350,000 active; also: potency is read from the fitted curve at half-maximal effect; % is scaled to controls: 0 for no effect and ±100 for the full control effect; nearly all actives have a fitted effect of over 40% in size
# Target sequence (Q9NUW8 whole entry, looked up): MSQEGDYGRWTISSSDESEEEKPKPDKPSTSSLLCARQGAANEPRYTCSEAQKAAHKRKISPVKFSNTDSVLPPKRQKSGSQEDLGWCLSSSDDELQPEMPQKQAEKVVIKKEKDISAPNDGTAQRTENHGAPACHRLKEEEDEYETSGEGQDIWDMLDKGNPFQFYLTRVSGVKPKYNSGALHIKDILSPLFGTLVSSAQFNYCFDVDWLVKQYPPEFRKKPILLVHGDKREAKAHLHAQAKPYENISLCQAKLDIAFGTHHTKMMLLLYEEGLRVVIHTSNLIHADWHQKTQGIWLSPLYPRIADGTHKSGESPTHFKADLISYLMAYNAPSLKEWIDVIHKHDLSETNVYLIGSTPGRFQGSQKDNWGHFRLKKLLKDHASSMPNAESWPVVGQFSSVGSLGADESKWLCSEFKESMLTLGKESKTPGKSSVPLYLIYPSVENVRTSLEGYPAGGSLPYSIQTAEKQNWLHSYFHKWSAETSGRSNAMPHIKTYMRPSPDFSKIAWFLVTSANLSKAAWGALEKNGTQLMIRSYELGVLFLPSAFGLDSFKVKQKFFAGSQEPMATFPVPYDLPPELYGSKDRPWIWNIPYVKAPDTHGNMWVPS
#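 Here, a 5' biotin and 3' phosphotyrosine-FITC DNA oligonucleotide reports Tdp1 activity: intact substrate bridges AlphaScreen beads, while cleavage leaves a 3' phosphate and drops signal. All incubations at room temperature.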
# TGFb SMAD3 inh – inhibitors of TGF-b signaling; HepG2 CAGA-GFP TGF-b/SMAD3 reporter, GFP fluorescence, 18 h; TGF-beta stimulated, 500 pg/mL final; Potency, µM (highest dose often 46.1 µM), for the others: at the highest dose activity, negative = inhibition, usual class: inhibitors; 1.2% of 410,000 active; AID 588855; also: potency is read from the fitted curve at half-maximal effect; % is scaled to controls: 0 for no effect and ±100 for the full control effect; nearly all actives have a fitted effect of over 65% in size
#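 TGF-beta reporter screen: HEPG2 CAGA-GFP, 1% FBS, 500 pg/mL TGF-beta final, 18 h; per-cell GFP summed per well; curves fitted and categorized by class.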
# TDP1 cell noCPT – qHTS for Inhibitors of human tyrosyl-DNA phosphodiesterase 1 (TDP1): qHTS in cells in absence of CPT; DT40 Tdp1-/- hTDP1 cells, no CPT, ATP luminescence, 48 h; Potency, µM (series often up to 46.2 µM), inactives show at the highest dose activity change, negative = growth inhibition, usual class: inhibitors; 15% of 420,000 active; AID 686978, 2013; also: potency is read from the fitted curve at half-maximal effect; % is scaled to controls: 0 for no effect and ±100 for the full control effect; nearly all actives have a fitted effect of over 55% in size
#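 Growth kinetics read by CellTiter-Glo luminescence after ≥48 hr at 37 °C. Cells: DT40 Tdp1-/- stably carrying human TDP1, 400 per well, compound exposure in the absence of CPT (DMSO vehicle).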
# * = called active by the depositor; ? = inconclusive; . = not tested or not shown; [ ] = dose if it differs, or a comment. An excerpt weighted towards active compounds, which were near 19% of everything screened. Unless noted, calls follow the shape of the dose curve; as a rule, active = well fitted curve in the direction sought with a large enough effect; inconclusive = small, poorly fitted or top-dose-only effect, or another doubt; inactive = no such curve, though single readings can be large; an effect the other way counts as inactive or inconclusive.
SMILES,IL-1B inflam inh,HepG2 tox,DT40 TDP1 CPT,TDP1 inh,TGFb SMAD3 inh,TDP1 cell noCPT
CCc1cccc(CC)c1NC(=S)NCCc1ccc(O)c(O)c1,?,-29%,23µM*,8%,?,?
Cc1ccc(CCc2nnc(SCC(=O)Nc3ccccc3Cl)n2-c2ccccc2)o1,-64*,0%,?,4%,-3%,?
CN(C)CCCN(Cc1cc2cc3c(cc2[nH]c1=O)OCO3)C(=S)Nc1ccccc1,-62*,2%,0%,-1%,57%,-4%
O=C(CC1C(=O)NC2CCCCC2N1C(=O)c1ccc([N+](=O)[O-])cc1)Nc1ccccc1 (stereo not drawn),10,-11%,?,-5%,-8%,16µM*
Cc1ccc(S(=O)(=O)n2nc(C)c(S(=O)(=O)N3CCC(C)CC3)c2C)cc1,.,-7%,-19%,1%,-1%,4%
CC1Cc2ccccc2N1C(=O)Cn1nnc(-c2ccccc2NC(=O)C2CCC2)n1 (stereo not drawn),-11,-7%,?,2%,-20%,15µM*
C=CCc1ccc(OCC(O)CN2CCN(Cc3ccc(Cl)cc3)CC2)c(OC)c1 (stereo not drawn),?,-62%,?,8%,?,21µM*
CCOC(=O)C1CCN(C(=O)C2(NC(=O)NC3CCCCC3)CCCCC2)CC1,21,1%,-2%,4%,3%,-2%
Cn1c(SCC(=O)N2c3ccccc3Sc3ccc(Cl)cc32)nnc1-c1ccco1,-13,6%,21µM*,14%[56.1 µM],-13%,?
CC12CCC(C(=O)NCc3ccccc3)(OC1=O)C2(C)C (stereo not drawn),-8,-17%,2%,7%,0%,5%
Cc1ccc(C(=O)c2cn(Cc3cccc(Cl)c3)c3nc(C)ccc3c2=O)cc1,.,-31%,?,4%,-20%,?
Cc1c(NC(=O)Cc2ccc(Cl)cc2)cccc1-c1nc2cccnc2s1,.,12%,?,1%,24%,16µM*
COc1ccc(-n2c(=O)c3ccccc3c3ccccc3c2=O)c(OC)c1,-3,-9%,0%,-3%,-11%,-30%
CC(=O)c1ccc(-c2ccc(C(=O)NC3CC(C)(C)NC(C)(C)C3)o2)cc1,-56*,-28%,23%,.,27%,?
COc1ccc(Cn2cc(S(=O)(=O)c3ccc(Cl)cc3)c(=O)c3cc4c(cc32)OCO4)cc1,.,-1%,3%,9%,?,-15%
COc1ccc(C(O)c2nc(-c3ccncc3)cs2)cc1 (stereo not drawn),46,-12%,18µM*,.,-12%,10µM*
CCOc1ccccc1NC(=O)C1CCCN(S(=O)(=O)c2cccs2)C1 (stereo not drawn),.,-6%,23µM*,1%,?,23µM*
Cc1cc(=O)n2nc(N3CCC(C(=O)Nc4c(C)cccc4C)CC3)sc2n1,.,1%,1%,5%,?,-15%
CCOc1ccc(S(=O)(=O)Nc2ccc3c(c2)c2c(n3S(=O)(=O)c3ccc(OCC)cc3)CCCC2=O)cc1,.,.,.,0%,.,.
Cc1cccc(CSC2=NCCN2C(=O)c2ccc(S(=O)(=O)N(C)C)cc2)c1,-1,-7%,?,2%,0%,23µM*
COc1ccc(N2CC(NC(=O)C(c3ccccc3)c3ccccc3)CC2=O)cc1 (stereo not drawn),.,-3%,?,0%,-6%,?
CC(=O)Nc1cc(-c2ccc(N(C)C)cc2)cn2c(-c3ccc(F)cc3)cnc12,-6,-27%,?,.,-17%,?
C=CCS/C(N)=N\N=C\c1c(O)ccc2ccccc12,0,-78%,?,2%,7.9µM*,?
Cc1ccc(-n2nc(CO)c(C(=O)NCC(c3ccccc3)c3ccccc3)n2)cc1,.,-6%,?,0%,-9%,?
Cc1ccc(S(=O)(=O)N2CCOCC2)cc1C(=O)N1CCN(c2ncccn2)CC1,-9,0%,7%,-7%,64%,5%
SMILES,IL-1B inflam inh,HepG2 tox,DT40 TDP1 CPT,TDP1 inh,TGFb SMAD3 inh,TDP1 cell noCPT
CC(=O)N1c2ccccc2CC1C(=O)N1CCN(c2cccc(Cl)c2)CC1 (stereo not drawn),.,0%,?,-1%,31%,-14%
Cc1ccc(C)c(N2CCN(CCCNC(=O)Cn3cc4c(n3)CCC(C)C4)CC2)c1 (stereo not drawn),0,0%,16µM*,7%,-13%,15µM*
O=[N+]([O-])c1ccc(-c2nc(C(Cl)Cl)c3ccccc3n2)cc1,118,-26%,0.15µM*,.,2%,0.16µM*
COc1ccc2cc(C(=O)N3CCN(c4ccccc4F)CC3)[nH]c2c1,35,5%,-29%,.,-23%,-4%
COc1ccc(NC(=O)CN(C)CC(=O)c2[nH]c(C)c(C(C)=O)c2C)cc1,11,-14%,?,2%,7%,?
CC(Oc1ccc(Cl)cc1Cl)C(=O)N/N=C1\CCCc2ccccc21 (stereo not drawn),15,-3%,?,3%,?,26µM*
O=C(NC1CCCCCC1)C(=S)N1CCOCC1,-7,-23%,?,-3%,-30%,16µM*
Cc1cc(NC(=O)CSc2nc3cc(C(=O)NCCCOC(C)C)ccc3c(=O)n2Cc2ccco2)no1,-18,2%,18µM*,6%,5%,?
CCCCCNS(=O)(=O)c1ccc(N2CCCCS2(=O)=O)cc1,.,-13%,16µM*,-1%,-17%,18µM*
Cc1ccc(NC(=O)C(=O)NCC(c2cccnc2)N2CCc3ccccc32)cc1Cl (stereo not drawn),.,-26%,18µM*,3%,-17%,13µM*
CCOc1cc(N2CCOCC2)c(OCC)cc1NC(=O)c1[nH]c(C)c(C(C)=O)c1C,18,-7%,8.2µM*,-6%,4%,5.8µM*
COc1cccc(-n2c(SCC(=O)NCCC3=CCCCC3)nc3n[nH]c(C)c3c2=N)c1,19,-8%,16µM*,9%,?,15µM*
CN(C)S(=O)(=O)c1cccc(C(=O)C2=C3SC=C(c4ccccc4)N3CC2)c1,7,-20%,?,1%,3%,23µM*
O=[N+]([O-])c1ccccc1S(=O)(=O)N1CCCC(C(F)(F)F)C1 (stereo not drawn),2,5%,0%,2%,-24%,?

# Source: PubChem (National Center for Advancing Translational Sciences (NCATS))
